LMP1 NFkB inh: inhibitors of Epstein-Barr LMP1-induced NF-kappaB reporter. LMP1-induced NF-kappaB luciferase reporter cells, luminescence. inhibition, % at 12.5 µM. 0.69% of 350,000 active. AID 504558; in the data active = inhibition above about 41%;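 note: 0% = neutral control wells and 100% = reference inhibitor control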
TWEAK Fn14 block: inhibitors of TWEAK-Fn14 interaction signaling; 2% of 360,000 active; inhibition, % at 10 µM; TWEAK-stimulated Fn14 reporter cells, luciferase luminescence, 8 h; in the data active = inhibition above about 50%
Peg3 promoter: inhibitors of Peg3 promoter | HeLa PEG-Prom luciferase reporter, luminescence, overnight | inhibition, % at 20 µM | 1.7% of 360,000 active | AID 588405;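 active = inhibition of at least 50% at 20 µM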
HIF-2a block: HIF-2a inhibition; 786-0 RCC cells HIF-2a reporter, luciferase luminescence, overnight; inhibition, % at 18.8 µM; 0.72% of 360,000 active;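 active = inhibition of the luminescence signal of 40% or more relative to plate controls, in a single-dose primary screen at 18.75 µM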
TRPM1 prom inh: inhibitors of MITF-driven TRPM1 promoter in melanoma cells; SK-MEL-5 TRPM1 promoter luciferase, 24 h; inhibition, % at 12.5 µM; 0.83% of 330,000 active; AID 488899;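 active = mean inhibition across replicates of 60% or more, whatever share of single replicates reaches that level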
TROY NFkB inh: inhibitors of TROY-dependent NF-kB signaling; Q293 LMP1-TROYcd NF-kB luciferase reporter, 4 h; inhibition, % at 10 µM; 0.98% of 360,000 active;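 active = compounds whose plate-normalised and pattern-corrected inhibition of the luciferase reporter signal at the single screening dose is 50% or more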
* = called active by the depositor. Most compounds without a hit are left out; they make up all but 4% or so of the library.

`Cc1ccsc1C(=O)NNC(=O)c1cccc(S(=O)(=O)N2CCCC2)c1` gave LMP1 NFkB inh -6, TWEAK Fn14 block 2, Peg3 promoter 1, HIF-2a block 4, TRPM1 prom inh -1 and TROY NFkB inh -22.
Screening COc1ccc(CNCCC(c2ccc(F)cc2)c2ccc(OC(C)C)cc2)cc1OC (stereo not drawn) returned LMP1 NFkB inh 7, TWEAK Fn14 block -15, Peg3 promoter 110*, HIF-2a block 13, TRPM1 prom inh 15 and TROY NFkB inh 2.
COc1ccc(C(CNC(=O)CCC(=O)c2ccc(C)s2)N2CCOCC2)cc1 (stereo not drawn) was read as LMP1 NFkB inh -6, TWEAK Fn14 block 17, Peg3 promoter 18, HIF-2a block 5, TRPM1 prom inh 4 and TROY NFkB inh -6.
Screening CC(=O)N1CCC(C(=O)N2c3ccccc3N=C(c3ccc4c(c3)OCO4)C2C(=O)NCc2ccccc2)CC1 (stereo not drawn) returned HIF-2a block -146.
For CCCCN(C)C(=O)CCC(=O)NNc1nc2ccccc2c2nc(C)nn12 the results were LMP1 NFkB inh 4, TWEAK Fn14 block 76*, Peg3 promoter 12, HIF-2a block 7, TRPM1 prom inh 1 and TROY NFkB inh -6.
For COc1ccc(/C=N/NC(=S)Nc2cccc(C(=O)O)c2)cc1 the results were LMP1 NFkB inh 25, TWEAK Fn14 block 50*, Peg3 promoter -68, HIF-2a block -32, TRPM1 prom inh 10 and TROY NFkB inh -39.
CCCCOC(=O)c1ccc(NC(=O)Nc2ccc(OC)c(OC)c2)cc1 was read as LMP1 NFkB inh 1, TWEAK Fn14 block 15, Peg3 promoter -15, HIF-2a block -12, TRPM1 prom inh -6 and TROY NFkB inh 1.
`COc1ccc(CCNC(=O)c2cc(C(=O)c3cc(Cl)ccc3O)cn(CCc3ccc(OC)cc3)c2=O)cc1` gave LMP1 NFkB inh -4, TWEAK Fn14 block 46, Peg3 promoter 39, HIF-2a block 20, TRPM1 prom inh 8 and TROY NFkB inh 17.
Clc1cccc(CN2CCCCCC2)c1 was read as LMP1 NFkB inh 80*, TWEAK Fn14 block 2, Peg3 promoter 10, HIF-2a block 7, TRPM1 prom inh 12 and TROY NFkB inh -10.
For COc1cc(/C=N/Nc2nc(C)nc3c2cnn3-c2ccccc2)ccc1O the results were LMP1 NFkB inh -16, TWEAK Fn14 block 64*, Peg3 promoter 33, HIF-2a block -129, TRPM1 prom inh 3 and TROY NFkB inh 44.
`O=C(Nc1ccc(N2CCCC2)c(Cl)c1)c1cccnc1` gave LMP1 NFkB inh -10, TWEAK Fn14 block 83*, Peg3 promoter -235, HIF-2a block -54 and TRPM1 prom inh -79.
Screening O=C(C1CC(=O)N(c2ccc3c(c2)OCCO3)C1)N1CCN(S(=O)(=O)c2ccc(F)cc2)CC1 (stereo not drawn) returned LMP1 NFkB inh 53*, TWEAK Fn14 block 3, Peg3 promoter 19, HIF-2a block 9, TRPM1 prom inh 7 and TROY NFkB inh 0.
C[C@@H]1CN([C@@H](C)CO)S(=O)(=O)c2ccc(Br)cc2O[C@H]1CN(C)C(=O)Cc1cccnc1 was read as LMP1 NFkB inh -6, TWEAK Fn14 block -8, Peg3 promoter -1, HIF-2a block 7 and TROY NFkB inh 11.
`COc1cc2nc(NC(=O)c3ccco3)sc(=O)c2cc1OC` gave LMP1 NFkB inh 42*, TWEAK Fn14 block 71*, Peg3 promoter 7, HIF-2a block -9, TRPM1 prom inh -14 and TROY NFkB inh -5.
`O=C(CCCn1c(=S)[nH]c2ccccc2c1=O)N1CCN(c2cccc(Cl)c2)CC1` gave LMP1 NFkB inh 11, TWEAK Fn14 block 51*, Peg3 promoter 19, HIF-2a block 11, TRPM1 prom inh 3 and TROY NFkB inh 52*.
O=C(CNC(=O)c1ccc(Br)o1)NCC(=O)OCc1ccccc1 was read as LMP1 NFkB inh -1, TWEAK Fn14 block -3, Peg3 promoter -7, HIF-2a block 2, TRPM1 prom inh 3 and TROY NFkB inh -15.
Cc1ccc(C)c(NC(=S)NC(NC(=O)/C=C/c2ccccc2)C(Cl)(Cl)Cl)c1 (stereo not drawn) was read as LMP1 NFkB inh 13, TWEAK Fn14 block 55*, Peg3 promoter 39, HIF-2a block 16, TRPM1 prom inh 42 and TROY NFkB inh 30.
Screening CCC(C)(C)C1CCc2[nH]nc(C(=O)NCc3ccc(OC)cc3)c2C1 (stereo not drawn) returned LMP1 NFkB inh 3, TWEAK Fn14 block -22, Peg3 promoter -7, HIF-2a block -19, TRPM1 prom inh -1 and TROY NFkB inh 23.
For CCn1c(C)nc2cc(C(=O)NNC(=S)Nc3ccccc3)ccc21 the results were LMP1 NFkB inh -13, TWEAK Fn14 block 71*, Peg3 promoter -209, HIF-2a block -89, TRPM1 prom inh -17 and TROY NFkB inh 78*.
Screening Cc1cc(C(F)(F)F)nn1CC(=O)N1CCCCC1C (stereo not drawn) returned LMP1 NFkB inh -1, TWEAK Fn14 block 83*, Peg3 promoter 5, HIF-2a block 19 and TRPM1 prom inh 4.
O=S(=O)(Nc1cccc(S(=O)(=O)N2CCOCC2)c1)c1cccs1 was read as LMP1 NFkB inh 1, TWEAK Fn14 block 10, Peg3 promoter 8, HIF-2a block 12, TRPM1 prom inh -18 and TROY NFkB inh -23.
For CN(CC(=O)Nc1ccc(F)cc1)C(=O)C1Cc2ccccc2CN1S(C)(=O)=O (stereo not drawn) the results were LMP1 NFkB inh -4, TWEAK Fn14 block -10, Peg3 promoter -14, HIF-2a block -15, TRPM1 prom inh 8 and TROY NFkB inh -9.
C[C@@]12C(C[C@H](O)[C@@]34C[C@@H](CCC13)[C@@H](CO)C4=O)[C@](C)(C(=O)O)CC[C@@H]2O (stereo partly drawn) was read as TWEAK Fn14 block 16, Peg3 promoter -9, HIF-2a block 6 and TROY NFkB inh 16.
Screening COc1ccccc1OCC(=O)NC1CCSc2ccccc21 (stereo not drawn) returned LMP1 NFkB inh -8, TWEAK Fn14 block -10, Peg3 promoter -35, HIF-2a block -49, TRPM1 prom inh -9 and TROY NFkB inh 6.
Screening Cc1ccc(C2CC(C(F)(F)F)n3nc(C(=O)NCc4c(C)nn(C)c4C)c(Cl)c3N2)cc1 (stereo not drawn) returned LMP1 NFkB inh 35, TWEAK Fn14 block 34, Peg3 promoter 23, HIF-2a block 2, TRPM1 prom inh inconclusive and TROY NFkB inh 58*.
O=C(Nc1cccc(S(=O)(=O)N2CCCC2)c1)[C@@H]1O[C@H](CO)[C@@H](O)[C@H]1O was read as TWEAK Fn14 block -6, Peg3 promoter -3, HIF-2a block 5 and TROY NFkB inh 3.
`CCS(=O)(=O)N1Cc2ccccc2CC1C(=O)N(C)CC(=O)Nc1cccc(F)c1` (stereo not drawn) gave LMP1 NFkB inh -2, TWEAK Fn14 block 21, Peg3 promoter -31, HIF-2a block -115, TRPM1 prom inh -6 and TROY NFkB inh 59*.
